The source of these data is PubChem BioAssay (NCI).

Some test systems named below: T-47D breast; BT-549 breast; MDA-MB-435 melanoma; SW-620 colon; MCF7 breast; HCT-116 colon; HCC-2998 colon; KM12 colon.
Common to all, as to experiment: NCI-60 one-dose screen, 48 h (100 = growth as untreated, 0 = no growth, -100 = all killed)
Conditions in all cases: 10 µM unless noted

Compounds without any hit were thinned out: in the full panel of roughly 83,000, 20% have a hit.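 Single-dose data. Exposure time 48 hours. Values below 10 considered active.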 Unmarked numbers belong to inactive results. Activity calls are given as the source filed them.

As for `NC(=O)c1ncn(C2OC(CO)C(O)C2O)n1` (stereo not drawn), the growth in the assay on T-47D breast is 84.6%; in the assay with BT-549 breast, 96.8%; with MDA-MB-435 melanoma, 107%; in the assay with SW-620 colon, 70.9%; in the assay on MCF7 breast, 80.8%; in the assay on HCT-116 colon, 57.5%. In addition, the growth in the assay on HCC-2998 colon was 92.8%; in the assay on KM12 colon it was 98.3%.
Take `CC1(C)CC[C@]2(C(=O)NCC#CCN3CCOCC3)CC[C@]3(C)C(=CC[C@@H]4[C@@]5(C)Cc6c([nH]c7ccccc67)C(C)(C)[C@@H]5CC[C@]43C)[C@@H]2C1`: the growth was 75.2% in the assay on T-47D breast; 101% in the assay with BT-549 breast; 83.1% in the assay on MDA-MB-435 melanoma; 103% in the assay on SW-620 colon; 81.1% with MCF7 breast; 73.9% in the assay with HCT-116 colon. Also, the growth is 105% with HCC-2998 colon and 91.3% with KM12 colon.
As to `O=C(N/N=C/c1cccnc1)c1ccccc1Nc1cccc(C(F)(F)F)c1`, the growth with T-47D breast was 61.9%; with BT-549 breast, 80.7%; in the assay on MDA-MB-435 melanoma, 26.2%; in the assay on SW-620 colon, 84.1%; in the assay with MCF7 breast it was 91.8%; with HCT-116 colon, 85.9%. In addition, the growth in the assay on HCC-2998 colon is 101%; in the assay on KM12 colon it was 88.2%.
For the molecule `O=C1Nc2ccccc2/C1=N/c1nc(-c2ccc(Cl)cc2)cs1`, the growth in the assay on T-47D breast is 43.4%; with BT-549 breast it was 63.8%; in the assay with MDA-MB-435 melanoma, 72.4%; with SW-620 colon it was 68.5%; in the assay on MCF7 breast, 52.6%; in the assay on HCT-116 colon, 59.1%. Besides, the growth was 86.4% with HCC-2998 colon and 70.8% with KM12 colon.
On to `C=C1C(=O)O[C@H]2[C@H]1CC/C(CNC(=O)/C=C/c1ccccc1F)=C\CC[C@@]1(C)O[C@@H]21`, for which the growth was -0.591% (active) with T-47D breast; -6.02% (active) in the assay on BT-549 breast; 23.1% in the assay with MDA-MB-435 melanoma; -54.3% (active) in the assay with SW-620 colon; -12.3% (active) in the assay with MCF7 breast; -34.9% (active) with HCT-116 colon. For the same molecule, the growth is 50.4% in the assay with HCC-2998 colon and 74.2% with KM12 colon.
As to `COc1ccc(C2CC(n3nnnc3-c3ccccc3)=NN2)cc1` (stereo not drawn), the growth in the assay on T-47D breast was 46.3%; in the assay with BT-549 breast, 81.4%; in the assay on MDA-MB-435 melanoma, 50.1%; in the assay on SW-620 colon, 50.6%; in the assay on MCF7 breast, 62%; in the assay with HCT-116 colon, 50.7%. Besides, the figures for the growth with HCC-2998 colon and in the assay on KM12 colon were 72.3% and 49.3%, respectively.
On to `CN1CCN(c2cc(F)c(NC3=C(Cl)C(=O)c4ncccc4C3=O)c(F)c2)CC1`, for which the growth in the assay with T-47D breast is -32.5% (active); in the assay with BT-549 breast it was 80.5%; in the assay on MDA-MB-435 melanoma, -75.8% (active); with SW-620 colon, -76.6% (active); with MCF7 breast it was -58.2% (active); with HCT-116 colon, -69.7% (active). Moreover, the growth is 61.9% in the assay with HCC-2998 colon and 82.4% in the assay with KM12 colon.
Consider `N/C(=N\N=C\c1cc2ccccc2[nH]1)N/N=C/c1cc2ccccc2[nH]1`, for which the growth in the assay with T-47D breast was 88.8%; with BT-549 breast, 98.7%; in the assay with MDA-MB-435 melanoma it was 104%; with SW-620 colon it was 101%; in the assay on MCF7 breast it was 69.8%; with HCT-116 colon, 86.8%. The growth with HCC-2998 colon is 99.6%; in the assay on KM12 colon it was 97.6%.
Take `Cn1/c(=N/NC(N)=S)ccc2ccccc21`: the growth is 52.9% in the assay on T-47D breast; 100% in the assay on BT-549 breast; 99.8% with MDA-MB-435 melanoma; 84.5% with SW-620 colon; 37.4% in the assay with MCF7 breast; 7.01% (active) in the assay with HCT-116 colon. Besides, the growth with HCC-2998 colon is 112%; in the assay on KM12 colon, 103%.
As for `CNC(=O)c1c(NC(=O)c2ccc(C(C)C)cc2)sc2c(CN(C)C)c(O)ccc12`, the growth is 80.6% in the assay with T-47D breast; 87.9% in the assay on BT-549 breast; 89.8% in the assay with MDA-MB-435 melanoma; 17.2% in the assay with SW-620 colon; 68.6% in the assay on MCF7 breast; 46.1% in the assay with HCT-116 colon. The growth in the assay with HCC-2998 colon was 55.4%; in the assay with KM12 colon it was 66.2%.
For the molecule `Cc1ccccc1CNc1ccc(N2CCOCC2)cc1`, the growth in the assay on T-47D breast was 106%; with BT-549 breast, 102%; in the assay with MDA-MB-435 melanoma it was 102%; in the assay on SW-620 colon it was 98%; in the assay on MCF7 breast, 102%; with HCT-116 colon, 104%. Besides, the growth in the assay with HCC-2998 colon is 105%; in the assay with KM12 colon, 100%.
`CC1CCN(C(=O)OCc2nc3nc(Cl)nc(N4CCOCC4)c3[nH]2)CC1`: the growth is -61.6% (active) in the assay with T-47D breast; -66% (active) with BT-549 breast; -76.5% (active) in the assay on MDA-MB-435 melanoma; -55.6% (active) with SW-620 colon; -18.9% (active) in the assay on MCF7 breast; -74.1% (active) in the assay on HCT-116 colon. Further, the figures for the growth with HCC-2998 colon and in the assay on KM12 colon were 2.05% (active) and 9.43% (active), respectively.
For `Cc1[nH]n(-c2cccc(Cl)c2)c(=O)c1/C=C1\C=Nc2ccc(Br)cc21`, the growth in the assay with T-47D breast was -47.4% (active); in the assay on BT-549 breast it was 41.5%; with MDA-MB-435 melanoma, 43.9%; with SW-620 colon, 17.2%; in the assay on MCF7 breast, 33.9%; in the assay on HCT-116 colon, -76% (active). Further, the results for the growth with HCC-2998 colon and with KM12 colon were 63.5% and 47.2%, respectively.
As for `O=c1nc2n(nc1/C=C/c1ccco1)CC(c1ccc(Cl)cc1)=NN2`, the growth is 49.7% in the assay on T-47D breast; 84.1% in the assay on BT-549 breast; 110% in the assay on MDA-MB-435 melanoma; 102% with SW-620 colon; 22.2% in the assay with MCF7 breast; 99% with HCT-116 colon. Further, the growth with HCC-2998 colon is 110%; in the assay on KM12 colon it was 115%.
In the case of `CC(=O)CCSc1ccc(OC(C)=O)cc1`, the growth in the assay with T-47D breast is 91.9%; in the assay with BT-549 breast, 96.5%; with MDA-MB-435 melanoma it was 104%; in the assay with SW-620 colon, 105%; with MCF7 breast, 102%; with HCT-116 colon, 97%. Further, the values for the growth with HCC-2998 colon and in the assay with KM12 colon were 89.7% and 99.9%, respectively.
Turning to `NNC(=O)/C(=C\c1ccc([N+](=O)[O-])cc1)CC(=O)c1ccc(Cl)c(Cl)c1`, the growth was 77.1% in the assay on T-47D breast; 110% with BT-549 breast; 96.9% with MDA-MB-435 melanoma; 86% in the assay on SW-620 colon; 73.8% in the assay on MCF7 breast; 88.9% in the assay with HCT-116 colon. Also, the values for the growth with HCC-2998 colon and in the assay with KM12 colon were 93.5% and 95.2%, respectively.
